For the experiment, the system named is HL-60(TB) leukemia. The experiment in a line: NCI-60 one-dose screen, 48 h (100 = growth as untreated, 0 = no growth, -100 = all killed). To be noted: 10 µM unless noted.

Each structure is given as a SMILES string. About 83,000 compounds went through this panel and 20% of them were active in at least one assay; those are over-represented in the sample as a whole.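 A percent growth of 40 corresponds to 60% growth inhibition; 0 means no net growth; -100 means all cells died. Active threshold: below 10.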 A number with no mark means an inactive call. The source made the active and inactive calls.

For the compound `CC1(C)OC(=O)C(=Cc2cccc(Br)c2)C(=O)O1`, the growth is 83.4%.

Regarding `O=C1N/C(=C\c2ccccc2)c2ncccc21`, the growth was 117%.

On to `N#C/C(=C/N1C(=O)/C(=C/c2ccc([N+](=O)[O-])cc2)SC1=S)c1nc2ccccc2s1`, for which the growth was 93.3%.

On to `CCN1C(=S)N(CC)C2C1NC(=S)N2/N=C/C=C/c1ccccc1OC` (stereo not given), for which the growth is -46.4% (active).

As to `CCCCCCCCCCCCCC[n+]1ccccc1`, the growth was -70.3% (active).

For the compound `O=C1NCN(c2ccccc2)C12CCN(CCCC(c1ccc(F)cc1)c1ccc(F)cc1)CC2`, the growth is 32.6%.

Regarding `COc1ccc(Cn2c(Br)c3c(c2-c2cc(OC)c(OC)c(OC)c2)CCc2sc(N)nc2-3)cc1`, the growth was -14.5% (active).

Consider `O=C1C(=O)c2c(nc3ncccn23)-c2ccccc21`, for which the growth is -51% (active).

Turning to `COc1ccc(C)cc1OC`, the growth is 94.3%.

As for `CCOc1nc(-c2ccccc2)cc2c(O)c(C(=O)NN)[nH]c(=O)c12`, the growth was 151%.

As to `CCOc1ccc(/C=N/NC(=O)c2cccc3ccccc23)cc1OCC`, the growth was 100%.

With `CN1C(=O)N(C)C2Nn3c(s/c(=C\c4ccccc4)c3=O)=NC21` (stereo not given), the growth is 95.2%.

As for `Oc1nc(NCc2ccccc2)sc1/C=C1\C=Nc2ncccc21`, the growth was 36.4%.

Regarding `CS(=O)(=O)c1ccc(C(=O)N/N=C/c2ccccc2Cl)cc1`, the growth is 52.3%.

Take `C=CCn1c(SCC(=O)Nc2ccc(C(=O)/C=C/c3cc(OC)c(OC)c(OC)c3)cc2)nnc1-c1ccc(Cl)cc1`: the growth is 12.3%.

Turning to `CC(=O)c1cc2ccccc2o1`, the growth was 102%.

Regarding `COc1ccc(-n2cnc3c(sc4ncc(Cl)cc43)c2=O)cc1`, the growth was 90.1%.

Regarding `O=C(Nc1ccc(-c2ccc3c(c2)NC(=O)/C3=C\c2ccc[nH]2)cc1)NC1CC1`, the growth is 98.3%.

Regarding `COc1ccc(/C=C/C(=O)c2ccc(Oc3ncnc4ccccc34)cc2)cc1OC`, the growth was 54.7%.

As for `O=C(Cc1ccccc1Nc1c(Cl)cccc1Cl)NN1C(=O)/C(=C/c2ccc(Br)cc2)SC1=S`, the growth was 101%.

Turning to `O=C(CCc1nnc2sc(-c3ccc(Cl)cc3Cl)nn12)c1nc2ncccc2[nH]1`, the growth is 3.13% (active).

As for `CC[C@H](C)[C@H](NC(=O)[C@H](CCCCN)NC(=O)[C@H](CCCCN)NC(=O)[C@@H](NC(=O)[C@@H](NC(=O)[C@@H](N)Cc1cnc[nH]1)[C@@H](C)CC)[C@@H](C)CC)C(=O)N[C@@H](CCCNC(=N)N)C(=O)N[C@H](C(=O)N[C@@H](Cc1c[nH]c2ccccc12)C(=O)N[C@@H](Cc1ccc(O)cc1)C(=O)N[C@@H](CCCNC(=N)N)C(=O)N[C@@H](CCCCN)C(=O)N[C@@H](C)C(=O)N[C@@H](Cc1c[nH]c2ccccc12)C(=O)N[C@@H](Cc1cnc[nH]1)C(=O)N[C@H](C(=O)N[C@@H](CC(C)C)C(=O)NCC(=O)N[C@@H](CCCCN)C(=O)N[C@H](C(N)=O)C(C)C)C(C)C)[C@@H](C)O`, the growth was 89.5%.

Turning to `CCOC(=O)c1c(C)[nH]c(C(=O)CCC(=O)OC)c1C`, the growth was 94.9%.

As to `O=C(NNC(=O)N1c2ccccc2C=Cc2ccccc21)c1ccccc1`, the growth is 98.8%.

Consider `Cc1nc2sc(C(=O)Nc3cccc4c3OCCO4)c(N)c2cc1C(C)O` (stereo not given), for which the growth was 8.35% (active).

With `Cn1cc(-c2noc(-c3cn(C)c4ncc(F)cc34)n2)c2cc(Br)ccc21`, the growth is 93.8%.

Consider `Cc1[nH]c(C2CC(c3ccc(C(F)(F)F)c(F)c3)=NN2c2ccccc2)c(C)c1C(=O)NCC(F)(F)F` (stereo not given), for which the growth is 87.6%.

With `COc1cc2c(=O)n(CCN)c3c4cc5c(cc4ccc3c2cc1OC)OCO5`, the growth was -64.9% (active).

For the compound `CCN(CC)CCOC(=O)c1ccc(N=Nc2ccc(O)c(OC)c2)cc1`, the growth is 97.5%.

`COc1ccc(-c2nnc(SCC(=O)N3CCN(c4cc5c(cc4F)c(=O)c(C(=O)O)cn5C4CC4)CC3)o2)cc1OC`: the growth is 66.8%.

As for `Cn1ccnc1CN1CCSC(C(=O)Nc2ccccc2)C1` (stereo not given), the growth was 88.6%.

As to `COC(=O)CCC/C=C\C[C@H]1C=CC(=O)/C1=C/C[C@@H](O)C/C=C\CC(F)(F)F`, the growth was 1.03% (active).

With `O=C(CN1CCN(c2ccc(Cl)cc2)CC1)N1CCN(c2nnc(-c3ccccc3)c(-c3ccccc3)n2)CC1`, the growth was -50.1% (active).

Take `CC1(C)N=C(N)N=C(N)N1c1cccc(Br)c1`: the growth was 33.9%.

In the case of `CCCCCCCCNc1ncnc2c1ncn2Cc1nnc2c3ccccc3c(Cl)nn12`, the growth was 29.2%.

Turning to `N#Cc1c(-c2ccccc2)cc(-c2ccc(Nc3nc(Nc4ccc(Cl)cc4)nc(Nc4ccc(Cl)cc4)n3)cc2)nc1N`, the growth was 15.6%.

Turning to `COc1ccc(S(=O)(=O)NCCNc2nccc(-c3c(-c4ccccc4)nc4sccn34)n2)cc1`, the growth was 25.4%.

`O=C(CC(CC(=O)c1ccccc1)c1ccccc1O)c1ccccc1`: the growth is 96.8%.

For the compound `NNCCc1ccc(NC(=O)CCCc2ccc(/C=C/C(=O)NO)cc2)cc1`, the growth was 18.3%.

In the case of `C=CCc1c(O)c(C(=O)/C=C/c2ccccc2)c(OC)c2ccoc12`, the growth is 36.3%.

For the compound `CC(C)C(C#N)(C(C)C)C(C)C`, the growth was 109%.

Take `O=C(NCc1ccccc1O)c1cccc2ccccc12`: the growth is 66.7%.

For the compound `O=C(Nc1ccccc1O)c1ccc(CNC(=O)c2ccsc2Nc2ccnc(C(F)(F)F)c2)cc1`, the growth was 7.44% (active).

`Cc1cc2nc(NC(=O)CN3CCN(CCN4C(=O)c5cccc6cccc(c56)C4=O)CC3)sc2cc1C`: the growth was 52.3%.

`Cc1ccc2c(c1)C(=O)/C(=C/c1ccc(OCC(=O)c3ccccc3)cc1)O2`: the growth was 69.9%.

For the compound `COc1ccc(C2=NN(C=O)C(c3cccc(Nc4ccnc5cc(Cl)ccc45)c3)C2)cc1` (stereo not given), the growth was -13.1% (active).

As for `Nc1ccc2c(c1)C(=O)NC2=O`, the growth is 71.1%.

On to `COc1ccc2c(c1)CC[C@@H]1[C@@H]2CC[C@]2(C)c3c(cc(C#N)c4c3sc3ccccc34)C[C@@H]12`, for which the growth was 91.7%.

Take `COCCOCCOCc1n(Cc2ccc3ccccc3n2)c2ccccc2[n+]1Cc1ccc2ccccc2n1`: the growth is -42.9% (active).

For `COc1ccc(-c2c(-c3cc4c(c(OC)c3OC)OCO4)noc2N)cc1`, the growth is 16.8%.

With `COc1ccc(/C=C2/C(=O)N=C3N2NC(c2ccccc2)=CN3c2ccccc2)cc1`, the growth was 101%.

As for `CC(=O)c1cc2c(N)c(C(=O)Nc3cccc4c3OCCO4)sc2nc1C`, the growth is 86.8%.

As for `CCCCCCC(CCCC)COC(=O)c1ccc(Cl)cc1` (stereo not given), the growth is 100%.

Take `CCOC(=O)N1CCN(S(=O)(=O)c2oc(-c3ccc(Cl)cc3)nc2C#N)CC1`: the growth is 56.4%.

In the case of `O=C1CC2c3cc(-c4cc5ccccc5o4)ccc3CCN2C(=O)N1c1ccccc1` (stereo not given), the growth is 69.9%.

Turning to `CCOP(=O)(OCC)/C(C#N)=C/c1c(C)[nH]c2ccccc12`, the growth was 96.6%.

As to `COc1ccc(CCc2nc3cc(-c4c(C)noc4C)ccc3n2CCN2CCOCC2)cc1`, the growth was 5.97% (active).

On to `COc1ccc(Cn2nc3c(c2-c2cc(OC)c(OC)c(OC)c2)-c2oncc2CC3)cc1`, for which the growth was 54.4%.

Take `COc1cc2nc(Cl)nc(Nc3cccc(C(=O)/C=C/c4ccc(F)cc4)c3)c2cc1OC`: the growth was 62.1%.

For `CCSc1ncc(Br)c(Sc2nc(N)nc3nc[nH]c23)n1`, the growth is 87.8%.

Take `Oc1c(CN2CCCC2)cc(CSCc2ccccc2)c2cccnc12`: the growth was -23.7% (active).

Regarding `N#CC1=CC2CN(Cc3ccccc3)C1C1C(=O)N(c3ccccc3)C(=O)C21` (stereo not given), the growth was 76%.

For the compound `CSCCC(NC(=O)C(Cl)Cl)C(=O)O` (stereo not given), the growth was 98.1%.

Turning to `O=S(=O)(Nc1cc(Sc2cccc3cccnc23)c(O)c2ccccc12)c1ccccc1`, the growth was -21% (active).

For `CC1=NN(c2ccccc2Cl)C(=O)/C1=C\c1cn(S(=O)(=O)c2ccc(C)cc2)c2ccccc12`, the growth was 114%.

On to `CNC(=O)NCC1OC(n2cnc3c(NC(=O)Nc4ccccc4)ncnc32)C2OC(C)(C)OC12` (stereo not given), for which the growth was 83.9%.

With `O=C(N/N=C/c1ccccc1O)c1ccccc1O`, the growth is 4.12% (active).

`CN1CCN(C(=O)OCc2nc3c(N4CCOCC4)nc(-c4ccccc4)nc3n2C)CC1`: the growth was -32.5% (active).

Take `O=S(=O)(O)c1ccc(O)c(C2CCCCC2)c1`: the growth was 131%.

On to `CSc1nc(=S)c2nc(SC)n(-c3ccccc3)c2[nH]1`, for which the growth was 110%.

Regarding `O=C1Nc2ccccc2/C1=N/N=C/c1ccc(OC2OC(CO)C(O)C(O)C2O)cc1` (stereo not given), the growth is 101%.

Turning to `O=C(Nc1ccccc1)c1sc(-c2cccc(C(F)(F)F)c2)cc1O`, the growth was 40.2%.

Take `CC/C(=C\c1ccc(N(C)C)cc1)c1ccncc1`: the growth is 29.5%.

On to `CCCC(=O)Oc1ccc(/C(=C(/CC)Cc2ccccc2)c2ccc(OCCN3CCCC3)cc2)cc1`, for which the growth was 89.2%.

Regarding `O=C1COCCN1c1ccc(Nc2nc(Cl)nc(N3CCOCC3)n2)cc1`, the growth is 90.5%.

In the case of `COc1ccc(OC)c(Nc2nnc(-c3ccc(O)c(OC)c3)o2)c1`, the growth is 87.3%.

For the compound `Cc1c(O)cc(-c2cnc(N/N=C\c3ccc(Cl)cc3)s2)c(O)c1C`, the growth is -3.05% (active).

As for `Cc1cc(N/N=C/c2nc(-c3ccccc3)oc2C)c2cc(Br)ccc2n1`, the growth is 80%.

Consider `COC(=O)Nc1nc2ccc(C(=O)c3ccc(F)cc3)cc2[nH]1`, for which the growth was -70.4% (active).

Regarding `Cl.Fc1c[c-]c(-c2ccccn2)c(F)c1.[Pt].c1ccc(P(c2ccccc2)C([PH+](c2ccccc2)c2ccccc2)[PH+](c2ccccc2)c2ccccc2)cc1`, the growth was 8.71% (active).
